Values joined by “and” are separate entries in the source; they are usually repeats but may differ in a detail not shown here. Equal entries are not always repeated. Results filed as inconclusive are left out. Active and inactive are the calls of the source. Unless noted, calls follow the shape of the dose curve; as a rule, active = well fitted curve in the direction sought with a large enough effect in the repeat runs; inconclusive = weak or mixed curves; inactive = no such curve, though single readings can be large; an effect the other way counts as inactive or inconclusive.
What was measured:
[1] = qHTS assay to identify small molecule agonists of the estrogen receptor beta (ER-beta) signaling pathway - cell viability counter screen (AID 1259380); also: nearly all actives have a fitted effect of over 30% in size; also: potency is read from the fitted curve at half-maximal effect
In short: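 Viability of ER-beta-UAS-bla HEK293T cells was determined by CellTiter-Glo luminescence following 16 hr treatment with test compounds at 37C.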

[2] = target: Androgen receptor (Homo sapiens) (UniProt P10275); test: qHTS assay to identify small molecule agonists of the androgen receptor (AR) signaling pathway in the presence of an antagonist (AID 1259381; calls by dose curve; also: nearly all actives have a fitted effect of over 15% in size)
In short: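 Here, 15-concentration compound series were pin-transferred onto MDA-kb2 MMTV-luciferase cells already dosed with nilutamide (3.0uM final). After 16hr at 37C, ONE-Glo was added and luminescence read 30min later at room temperature.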

[3] = qHTS assay to identify small molecule antagonists of the estrogen receptor beta (ER-beta) signaling pathway - cell viability counter screen (AID 1259382); also: nearly all actives have a fitted effect of over 55% in size; also: potency is read from the fitted curve at half-maximal effect; as to activity change, negative = cytotoxicity: series mostly up to about 92 µM
In short: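 Tox21 10K library tested in qHTS format on ER-beta-bla HEK293T cells stimulated with 1nM E2; 16 hr treatment at 37C. Same-well CellTiter-Glo luminescence served as the cell viability measure.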

[4] = qHTS assay to identify small molecule agonists or antagonists of the thyroid stimulating hormone receptor (TSHR) signaling pathway - wild type cell line counter screen (AID 1259384; calls by dose curve)
In short: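 Wild-type Hek293 cells, 800/well, 18 h at 37C, then compound with Ro20-1724 for 30 min RT. cAMP by HTRF (cAMP-d2/anti-cAMP cryptate), 1 h RT, fluorescence read. 15 concentrations, triplicates.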

[5] = target: Thyrotropin receptor (Homo sapiens) (UniProt P16473); test: qHTS assay to identify small molecule antagonists of the thyroid stimulating hormone receptor (TSHR) signaling pathway (AID 1259385; calls by dose curve; also: nearly all actives have a fitted effect of over 20% in size; also: potency is read from the fitted curve at half-maximal effect)
In short: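 TSHR-HEK293 cells (800/well) plated 18 h, then compounds with Ro20-1724 and TSH at 1.5 ng/mL final, 30 min at room temperature. cAMP quantified by HTRF (cAMP-d2/anti-cAMP-cryptate, 1 h); 15 concentrations in triplicate.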

[6] = qHTS assay to identify small molecule agonists of the estrogen receptor alpha (ER-alpha) signaling pathway in the presence of an antagonist - cell viability counter screen (AID 1259386);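 also: cells exposed to compounds for 22 h at 37 °C before the viability read; nearly all actives have a fitted effect of over 30% in size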; also: potency is read from the fitted curve at half-maximal effect; as to activity change, negative = cytotoxicity: series mostly up to about 92 µM
In short: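 Fluorescent CellTiter-Fluor viability signal from VM7Luc4E2 cells, with the reagent added during the final hour of a 22hr compound exposure at 37C in the presence of 10.0nM ICI-182,780.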

[7] = target: Progesterone receptor (Homo sapiens) (UniProt P06401); test: qHTS assay to identify small molecule agonists of the progesterone receptor (PR) signaling pathway (AID 1346784; calls by dose curve; also: nearly all actives have a fitted effect of over 30% in size)
In short: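 Fluorescence from LiveBLAzer B/G FRET substrate cleavage (2 hr, RT) reported PR activation in PR-UAS-bla HEK 293T cells treated 16 hr at 37C/5% CO2 with compounds; medium contained 2% charcoal-stripped FBS.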

[8] = target: Progesterone receptor (Homo sapiens) (UniProt P06401); test: qHTS assay to identify small molecule antagonists of the progesterone receptor (PR) signaling pathway (AID 1346795; active = well fitted inhibition curve with a large enough effect in the signal ratio in the repeat runs, not every such curve was filed as active; the % refers to the signal ratio; also: potency is read from the fitted curve at half-maximal effect)
In short: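 Fluorescence intensity measured 2 hr after adding beta-lactamase FRET substrate to PR-UAS-bla HEK293T cells that had been co-treated 16 hr with compound and 1 nM R5020 (final concentration) in 2% charcoal-stripped FBS.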

[9] = qHTS assay to identify small molecule antagonists of the TGF-beta/Smad signaling pathway - cell viability counter screen (AID 1346824); also: nearly all actives have a fitted effect of over 50% in size
In short: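 SBE-bla HEK 293T cells, incubated overnight, then compound plus 0.25 ng/mL TGF-beta1 (stock added) for 5 hr at 37 C. Viability was read in the same wells by CellTiter-Glo luminescence after 30 min at room temperature.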

[10] = qHTS assay to identify small molecule agonists of the TGF-beta/Smad signaling pathway (AID 1346859; active = well fitted activation curve with a large enough effect in the signal ratio in the repeat runs, not every such curve was filed as active; the % refers to the signal ratio; also: series mostly up to about 77 µM)
In short: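 After overnight seeding, SBE-bla HEK 293T cells are dosed with compounds in DMSO and kept 5 hr at 37 C, 5% CO2. LiveBLAzer-type FRET substrate is then applied for 2 hr at room temperature.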

[11] = target: Thyrotropin-releasing hormone receptor (Homo sapiens) (UniProt P34981); test: qHTS assay to identify small molecule antagonists of the thyrotropin-releasing hormone receptor (TRHR) signaling pathway (AID 1346877; active = well fitted inhibition curve with a large enough effect in the repeat runs, not every such curve was filed as active; also: series mostly up to about 51 µM)
In short: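 In this cell-based calcium flux format, HEK293 cells expressing TRHR received test compound for 5 min before the agonist TRH (1 nM final). Dye loading lasted 2 h at 37 °C.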

[12] = target: Thyrotropin-releasing hormone receptor (Homo sapiens) (UniProt P34981); test: qHTS assay to identify small molecule agonists of the thyrotropin-releasing hormone receptor (TRHR) signaling pathway (AID 1346891; calls by dose curve; also: series mostly up to about 58 µM)
In short: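 Compounds were tested as agonists at 15 concentrations, in triplicate, on TRHR-Hek293 cells; calcium-sensitive dye fluorescence was recorded for 3 min following addition.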

[13] = qHTS assay to identify small molecule agonists of the androgen receptor (AR) signaling pathway in the presence of an antagonist - cell viability counter screen (AID 1259379); also: nearly all actives have a fitted effect of over 25% in size; also: potency is read from the fitted curve at half-maximal effect;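 as to activity change, negative = cytotoxicity: MDA-kb2 human breast cancer cells carrying an MMTV luciferase reporter; series mostly up to about 92 µM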
In short: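 In MDA-kb2 cells (human breast carcinoma, MMTV-luciferase), compounds at 15 concentrations plus 3.0uM nilutamide; 16 hr, 37C, 0% CO2; CellTiter-Fluor fluorescence read for viability.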

[14] = qHTS assay to identify small molecule antagonists of the progesterone receptor (PR) signaling pathway - cell viability counter screen (AID 1346798); also: nearly all actives have a fitted effect of over 50% in size; also: potency is read from the fitted curve at half-maximal effect; as to activity change, negative = cytotoxicity: series mostly up to about 92 µM
In short: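 CellTiter-Glo luminescence; PR-UAS-bla HEK293T, 3,000 cells/well; compound + R5020, 16 hr, 37C/5% CO2; 30 min RT before read.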

[15] = qHTS assay to identify small molecule agonists of the progesterone receptor (PR) signaling pathway - cell viability counter screen (AID 1346799; calls by dose curve; also: nearly all actives have a fitted effect of over 45% in size; also: potency is read from the fitted curve at half-maximal effect)
In short: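 In parallel with the beta-lactamase readout, cytotoxicity toward PR-UAS-bla HEK293T cells was measured by CellTiter-Glo luminescence following 16 hr compound incubation in 2% charcoal-stripped FBS medium.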

[16] = target: Estrogen receptor beta (Homo sapiens) (UniProt Q92731); test: qHTS assay to identify small molecule agonists of the estrogen receptor beta (ER-beta) signaling pathway (AID 1259377; active = well fitted activation curve with a large enough effect in the signal ratio in the repeat runs, not every such curve was filed as active; the % refers to the signal ratio)
In short: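 qHTS in ER-beta-UAS-bla HEK293T cells: 6 hr settling, then 16 hr compound at 37C, then LiveBLAzer substrate 2 h at RT before fluorescence reading.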

[17] = target: Estrogen receptor beta (Homo sapiens) (UniProt Q92731); test: qHTS assay to identify small molecule antagonists of the estrogen receptor beta (ER-beta) signaling pathway (AID 1259378; active = well fitted inhibition curve with a large enough effect in the signal ratio in the repeat runs, not every such curve was filed as active; the % refers to the signal ratio)
In short: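 ER-beta-UAS-bla HEK293T cells in 2% charcoal-stripped FBS medium treated with compound plus 1nM final 17-beta-estradiol for 16 hr at 37C. Beta-lactamase reporter read by FRET substrate fluorescence after 2 hours at room temperature.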

[18] = target: Estrogen receptor (Homo sapiens) (UniProt P03372); test: qHTS assay to identify small molecule agonists of the estrogen receptor alpha (ER-alpha) signaling pathway in the presence of an antagonist (AID 1259383; calls by dose curve; also: top concentration of the series differs between compounds; nearly all actives have a fitted effect of over 15% in size)
In short: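 In VM7Luc4E2 cells, 4,000 per well, compounds at 15 concentrations were co-incubated 22hr at 37C with 10.0nM final ICI-182,780. Luminescence from the stably transfected 4×ERE-luciferase reporter was recorded 30min after ONE-Glo addition.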

[19] = qHTS assay to identify small molecule agonists of the TGF-beta/Smad signaling pathway - cell viability counter screen (AID 1346829); also: top concentration of the series differs between compounds; nearly all actives have a fitted effect of over 45% in size
In short: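 Compound-treated SBE-bla HEK 293T cells (5 hr, 37 C) were assessed for viability with CellTiter-Glo in parallel with the reporter read.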
% is scaled to controls: 0 for no effect and ±100 for the full control effect.

Sequence of Progesterone receptor (Homo sapiens) (P06401 whole entry, looked up): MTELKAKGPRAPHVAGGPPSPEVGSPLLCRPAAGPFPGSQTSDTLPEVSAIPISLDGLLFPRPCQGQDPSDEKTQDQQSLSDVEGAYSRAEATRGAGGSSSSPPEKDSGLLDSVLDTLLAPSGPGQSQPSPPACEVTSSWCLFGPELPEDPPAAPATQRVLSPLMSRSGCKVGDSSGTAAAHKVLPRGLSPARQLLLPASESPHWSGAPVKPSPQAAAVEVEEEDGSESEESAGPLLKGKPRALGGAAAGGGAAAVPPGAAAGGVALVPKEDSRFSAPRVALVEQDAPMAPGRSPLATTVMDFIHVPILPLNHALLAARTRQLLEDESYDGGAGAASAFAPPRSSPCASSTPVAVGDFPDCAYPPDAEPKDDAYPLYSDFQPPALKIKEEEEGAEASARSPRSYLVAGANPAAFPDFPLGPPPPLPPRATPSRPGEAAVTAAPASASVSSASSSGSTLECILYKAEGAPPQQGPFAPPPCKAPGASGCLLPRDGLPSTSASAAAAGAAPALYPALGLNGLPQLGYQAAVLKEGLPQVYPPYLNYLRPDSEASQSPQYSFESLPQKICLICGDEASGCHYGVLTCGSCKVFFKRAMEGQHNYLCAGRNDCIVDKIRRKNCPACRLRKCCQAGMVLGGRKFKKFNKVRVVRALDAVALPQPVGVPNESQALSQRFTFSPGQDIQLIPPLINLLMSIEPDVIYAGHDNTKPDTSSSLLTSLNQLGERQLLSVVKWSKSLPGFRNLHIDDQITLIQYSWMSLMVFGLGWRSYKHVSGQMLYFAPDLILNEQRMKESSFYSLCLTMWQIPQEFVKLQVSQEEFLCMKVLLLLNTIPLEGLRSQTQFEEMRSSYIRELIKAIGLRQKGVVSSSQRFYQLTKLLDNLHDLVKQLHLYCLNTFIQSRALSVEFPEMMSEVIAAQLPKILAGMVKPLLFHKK
Sequence of Estrogen receptor (Homo sapiens) (P03372 whole entry, looked up): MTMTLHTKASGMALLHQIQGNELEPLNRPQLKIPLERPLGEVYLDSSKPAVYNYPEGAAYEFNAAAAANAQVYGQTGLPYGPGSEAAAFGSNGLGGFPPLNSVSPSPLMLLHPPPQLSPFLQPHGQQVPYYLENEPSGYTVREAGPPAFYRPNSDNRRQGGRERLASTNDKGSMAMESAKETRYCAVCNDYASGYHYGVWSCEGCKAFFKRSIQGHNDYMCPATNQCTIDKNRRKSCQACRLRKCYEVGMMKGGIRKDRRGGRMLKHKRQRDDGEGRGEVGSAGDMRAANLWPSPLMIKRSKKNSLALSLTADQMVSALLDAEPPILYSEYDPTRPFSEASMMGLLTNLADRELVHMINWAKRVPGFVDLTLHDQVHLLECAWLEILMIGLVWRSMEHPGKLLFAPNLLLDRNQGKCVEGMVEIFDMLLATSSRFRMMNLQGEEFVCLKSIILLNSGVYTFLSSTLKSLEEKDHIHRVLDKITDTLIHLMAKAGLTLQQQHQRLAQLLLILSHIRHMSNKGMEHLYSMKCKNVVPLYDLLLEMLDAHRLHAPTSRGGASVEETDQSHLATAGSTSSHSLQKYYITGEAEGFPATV
Sequence of Thyrotropin receptor (Homo sapiens) (P16473 whole entry, looked up): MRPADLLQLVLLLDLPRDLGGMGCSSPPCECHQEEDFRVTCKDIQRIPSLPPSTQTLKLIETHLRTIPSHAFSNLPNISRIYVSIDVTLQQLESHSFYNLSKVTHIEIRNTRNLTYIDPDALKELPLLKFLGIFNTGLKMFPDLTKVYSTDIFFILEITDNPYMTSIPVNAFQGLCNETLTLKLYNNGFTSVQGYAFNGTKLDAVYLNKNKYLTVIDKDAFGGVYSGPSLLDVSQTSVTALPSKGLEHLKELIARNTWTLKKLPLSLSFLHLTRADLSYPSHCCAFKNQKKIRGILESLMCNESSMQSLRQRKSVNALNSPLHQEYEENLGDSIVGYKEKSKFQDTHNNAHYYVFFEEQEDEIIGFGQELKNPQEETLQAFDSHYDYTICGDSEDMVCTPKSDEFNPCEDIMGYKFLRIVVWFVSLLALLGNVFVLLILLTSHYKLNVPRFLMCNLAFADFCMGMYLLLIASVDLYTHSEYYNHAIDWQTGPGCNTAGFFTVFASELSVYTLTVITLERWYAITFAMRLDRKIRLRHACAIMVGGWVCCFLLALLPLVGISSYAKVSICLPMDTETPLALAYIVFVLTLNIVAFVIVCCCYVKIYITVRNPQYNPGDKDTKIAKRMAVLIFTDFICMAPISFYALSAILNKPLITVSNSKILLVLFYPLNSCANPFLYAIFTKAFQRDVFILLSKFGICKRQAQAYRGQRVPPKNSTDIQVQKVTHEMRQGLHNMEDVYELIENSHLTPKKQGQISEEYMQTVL
Sequence of Thyrotropin-releasing hormone receptor (Homo sapiens) (P34981 whole entry, looked up): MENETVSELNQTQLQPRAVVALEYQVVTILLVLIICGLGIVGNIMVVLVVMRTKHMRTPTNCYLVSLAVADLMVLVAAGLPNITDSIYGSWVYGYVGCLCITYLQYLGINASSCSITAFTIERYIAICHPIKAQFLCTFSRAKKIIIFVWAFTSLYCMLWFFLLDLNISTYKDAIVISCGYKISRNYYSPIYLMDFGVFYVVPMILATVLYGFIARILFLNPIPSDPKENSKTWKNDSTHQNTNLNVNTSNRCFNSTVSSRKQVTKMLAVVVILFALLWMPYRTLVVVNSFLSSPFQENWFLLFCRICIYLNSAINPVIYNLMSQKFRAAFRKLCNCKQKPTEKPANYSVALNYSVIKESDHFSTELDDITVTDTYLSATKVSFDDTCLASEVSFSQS
Sequence of Estrogen receptor beta (Homo sapiens) (Q92731 whole entry, looked up): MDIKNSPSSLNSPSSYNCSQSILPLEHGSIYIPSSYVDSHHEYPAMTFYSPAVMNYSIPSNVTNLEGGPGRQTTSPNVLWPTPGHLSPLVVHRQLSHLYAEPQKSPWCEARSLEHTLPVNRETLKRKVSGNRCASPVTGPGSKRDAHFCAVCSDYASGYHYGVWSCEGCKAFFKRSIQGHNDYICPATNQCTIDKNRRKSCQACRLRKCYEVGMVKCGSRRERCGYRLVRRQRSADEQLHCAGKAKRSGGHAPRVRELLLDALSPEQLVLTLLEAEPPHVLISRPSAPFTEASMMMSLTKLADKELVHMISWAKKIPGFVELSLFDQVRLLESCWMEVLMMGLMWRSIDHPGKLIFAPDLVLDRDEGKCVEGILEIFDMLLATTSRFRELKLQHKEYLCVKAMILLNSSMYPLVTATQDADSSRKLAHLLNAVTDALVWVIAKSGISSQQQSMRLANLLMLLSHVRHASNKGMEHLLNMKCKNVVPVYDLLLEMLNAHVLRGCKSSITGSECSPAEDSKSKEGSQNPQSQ
Sequence of Androgen receptor (Homo sapiens) (P10275 whole entry, looked up): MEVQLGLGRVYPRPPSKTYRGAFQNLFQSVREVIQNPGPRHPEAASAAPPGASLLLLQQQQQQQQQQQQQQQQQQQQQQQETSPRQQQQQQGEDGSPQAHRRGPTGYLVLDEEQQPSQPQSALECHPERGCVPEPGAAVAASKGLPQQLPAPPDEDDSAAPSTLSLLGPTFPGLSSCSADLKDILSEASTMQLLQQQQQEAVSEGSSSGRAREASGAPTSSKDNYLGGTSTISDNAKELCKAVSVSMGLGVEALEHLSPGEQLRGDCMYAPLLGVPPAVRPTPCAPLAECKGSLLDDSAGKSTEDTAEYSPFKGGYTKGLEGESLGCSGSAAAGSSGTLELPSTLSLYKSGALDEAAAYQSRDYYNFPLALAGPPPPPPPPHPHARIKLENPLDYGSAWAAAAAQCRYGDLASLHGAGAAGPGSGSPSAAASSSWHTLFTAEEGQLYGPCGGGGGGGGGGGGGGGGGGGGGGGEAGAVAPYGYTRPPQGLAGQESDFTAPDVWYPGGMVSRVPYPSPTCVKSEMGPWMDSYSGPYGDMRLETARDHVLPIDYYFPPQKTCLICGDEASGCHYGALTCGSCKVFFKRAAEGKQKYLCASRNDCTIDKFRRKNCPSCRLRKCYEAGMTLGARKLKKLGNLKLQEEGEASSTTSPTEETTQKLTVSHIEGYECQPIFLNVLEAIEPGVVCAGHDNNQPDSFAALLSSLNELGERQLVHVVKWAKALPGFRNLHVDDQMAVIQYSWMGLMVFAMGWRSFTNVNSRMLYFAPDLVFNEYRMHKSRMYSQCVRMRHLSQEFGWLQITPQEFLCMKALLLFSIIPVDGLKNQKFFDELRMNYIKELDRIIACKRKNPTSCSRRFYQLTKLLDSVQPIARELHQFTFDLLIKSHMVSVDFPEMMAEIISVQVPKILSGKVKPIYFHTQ

CO[C@]12C[C@@H](COC(=O)c3cncc(Br)c3)CN(C)[C@@H]1Cc1cn(C)c3cccc2c13
inactive: Potency [1] | Potency [2] | Potency [3] | outcome [4] | Potency [5] | Potency [6] | Potency [7] | Potency [8] | Potency [9] | outcome [10] | outcome [11] | outcome [12]

NS(=O)(=O)c1ccccc1Cl
inactive: Potency [13] | Potency [1] | Potency [3] | outcome [4] | Potency [5] | Potency [6] | Potency [7] | Potency [8] | Potency [14] | Potency [15] | Potency [9] | outcome [10]

Cc1cccn2c(=O)c(-c3nnn[nH]3)cnc12
inactive: outcome [16] | activity, negative = inhibition [17] 3.16% [at 19 µM] | activity change, negative = cytotoxicity [13] 1.69% [at 19 µM] | activity change, negative = cytotoxicity [3] -8.96% [at 19 µM] | activation [18] -1.22% [at 19 µM] | cAMP activity change [4] -0.907% [at 18.9 µM] | activity change, negative = inhibition [5] -4.29% [at 19 µM] | activity change, negative = cytotoxicity [6] 5.01% [at 19 µM] | activation [7] 2.07% [at 19 µM] | Potency [8] | Potency [14] | viability change, negative = cytotoxic [9] 3.02% [at 15.8 µM] | activation [10] -4.24% [at 15.8 µM]

CCN(Cc1ccncc1)C(=O)C(CO)c1ccccc1 (stereo not given)
inactive: outcome [16] | outcome [17] | Potency [13] | Potency [3] | outcome [4] | Potency [5] | Potency [6] | Potency [7] | Potency [8] | Potency [14] | Potency [15] | Potency [9] | outcome [19] | outcome [10] | outcome [11] | outcome [12]

O=C(O)c1ccccc1OP(=O)(O)O
inactive: outcome [16] | outcome [17] | Potency [13] | Potency [3] | Potency [18] | outcome [4] | Potency [5] | Potency [6] | Potency [7] | Potency [8] | Potency [14] | Potency [9] | outcome [19] | outcome [10] | outcome [11] | outcome [12]

CCCCCCCCCCCC
active: Potency [14] 68.6 µM
inactive: Potency [13] | Potency [1] | Potency [3] | outcome [4] | Potency [5] | Potency [6] | Potency [7] | Potency [15] | Potency [9] | outcome [19] | outcome [10] | outcome [11] | outcome [12]

C=C[Si](OC(=C)C)(OC(=C)C)OC(=C)C
inactive: outcome [16] | outcome [17] | Potency [13] | Potency [3] | Potency [18] | outcome [4] | Potency [5] | Potency [6] | Potency [7] | Potency [8] | Potency [14] | Potency [15] | Potency [9] | outcome [19] | outcome [10] | outcome [11] | outcome [12]

N[C@H](C(=O)O)c1ccc(O)cc1
inactive: activity change, negative = cytotoxicity [13] 0.253% [at 19 µM] | activity change, negative = cytotoxicity [1] 9.39% [at 19 µM] | activity change, negative = cytotoxicity [3] 3.71% [at 19 µM] | activation [18] 0.585% [at 19 µM] | cAMP activity change [4] 3.37% [at 18.9 µM] | activity change, negative = inhibition [5] -2.34% [at 19 µM] | activity change, negative = cytotoxicity [6] 3.8% [at 19 µM] | activation [7] -0.625% [at 19 µM] | Potency [8] | Potency [14] | activity change, negative = cytotoxicity [15] -6.4% [at 19 µM] | viability change, negative = cytotoxic [9] 1.75% [at 15.8 µM] | activity change, negative = cytotoxicity [19] -0.107% [at 15.8 µM] | activation [10] -1.41% [at 15.8 µM] | activity, negative = inhibition [11] 3.01% [at 10.5 µM] | activation [12] 0.371% [at 11.8 µM]

CC/C=C\CCOC(C)=O
inactive: outcome [16] | outcome [17] | Potency [13] | Potency [3] | Potency [18] | outcome [4] | Potency [5] | Potency [6] | Potency [7] | Potency [8] | Potency [14] | Potency [9] | outcome [19] | outcome [10]

CC(=O)OC/C=C(\C)CC/C=C(\C)CCC=C(C)C
inactive: outcome [16] | outcome [17] | Potency [13] | Potency [3] | Potency [18] | outcome [4] | Potency [5] | Potency [6] | Potency [7] | Potency [8] | Potency [14] | Potency [15] | Potency [9] | outcome [19] | outcome [10] | outcome [11] | outcome [12]

O=Cc1cccc([N+](=O)[O-])c1
inactive: Potency [13] | Potency [3] | Potency [18] | outcome [4] | Potency [5] | Potency [6] | Potency [7] | Potency [8] | Potency [14] | Potency [9] | outcome [19] | outcome [10] | outcome [11] | outcome [12]

CCOC(C)(C)C
inactive: Potency [13] | Potency [3] | Potency [18] | outcome [4] | Potency [5] | Potency [6] | Potency [7] | Potency [8] | Potency [14] | Potency [15] | Potency [9] | outcome [19] | outcome [10] | outcome [11] | outcome [12]

CN(C)CCCN1c2ccccc2CCc2ccc(Cl)cc21
active: Potency [13] 48.6 µM and 33.5 µM | Potency [1] 24.3 µM and 21.1 µM | Potency [3] 24.3 µM and 18.8 µM | Potency [5] 68.6 µM and 29.8 µM | Potency [6] 68.6 µM | Potency [8] 26.6 µM | Potency [15] 30.6 µM and 23.7 µM
inactive: outcome [4] | Potency [7] | Potency [9] | outcome [19] | outcome [10] | outcome [11] | outcome [12]

OC[C@]1(O)OC[C@@H](O)[C@H](O)[C@@H]1O
inactive: Potency [13] | Potency [3] | outcome [4] | Potency [5] | Potency [6] | Potency [7] | Potency [8] | Potency [14] | Potency [15] | Potency [9] | outcome [10] | outcome [11] | outcome [12]

CN1N=C(C(N)=O)CCC1=O
inactive: Potency [13] | Potency [1] | Potency [2] | Potency [3] | Potency [18] | outcome [4] | Potency [5] | Potency [6] | Potency [7] | Potency [8] | Potency [14] | Potency [9] | outcome [19] | outcome [10]

CC(C)(C)NCCNC(C)(C)C
active: Potency [14] 0.864 µM
inactive: Potency [13] | Potency [1] | Potency [3] | Potency [18] | outcome [4] | Potency [5] | Potency [6] | Potency [7] | Potency [8] | Potency [9] | outcome [19] | outcome [10]
